# Test results: ChEMBL document CHEMBL3433997, “St. Jude Leishmania screening dataset” (2016)
# Target: Solute carrier family 2, facilitated glucose transporter member 1 (Homo sapiens) (UniProt P11166)
# Experiment: ST_JUDE_LEISH: Cytotoxicity at 2uM final concentration against transgenic Leishmania Mexicana promastigotes LmGLUT1 that are glucose transport deficient and complemented with the human glucose transporter GLUT1. Activity is measured by DNA content using SYBR green in vitro
# Assay type: functional
# Chain of Solute carrier family 2, facilitated glucose transporter member 1 (Homo sapiens) (P11166 whole entry): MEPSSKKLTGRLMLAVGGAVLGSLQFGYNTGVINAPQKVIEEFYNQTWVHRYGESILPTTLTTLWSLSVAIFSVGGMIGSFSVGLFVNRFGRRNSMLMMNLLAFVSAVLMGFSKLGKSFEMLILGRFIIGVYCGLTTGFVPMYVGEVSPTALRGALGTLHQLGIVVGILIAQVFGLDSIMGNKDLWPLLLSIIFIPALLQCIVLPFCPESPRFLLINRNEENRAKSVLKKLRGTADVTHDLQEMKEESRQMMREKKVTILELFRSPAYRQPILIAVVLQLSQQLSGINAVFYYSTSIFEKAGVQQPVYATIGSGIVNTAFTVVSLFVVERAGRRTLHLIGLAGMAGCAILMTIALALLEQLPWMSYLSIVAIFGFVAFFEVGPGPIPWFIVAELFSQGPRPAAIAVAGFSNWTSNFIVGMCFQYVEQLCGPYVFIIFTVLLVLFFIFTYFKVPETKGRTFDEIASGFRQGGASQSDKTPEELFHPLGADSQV
row,Compound,inhibition
1,CCN(CC)CCN(Cc1ccc(-c2ccc(C(F)(F)F)cc2)cc1)C(=O)Cn1cc(Cc2cnn(C)c2)c(=O)nc1/C=C/c1cccc(F)c1F,3.81%
2,Fc1ccc2[nH]c(-c3cccc(-c4cccc(CN5CCN(c6cnccn6)CC5)c4)c3)nc2c1,7.08%
3,NC(=O)c1cc(-c2ccccc2)cc2c(C3CCC(NCc4ccccc4)C3)c[nH]c12 (stereo not given),0.91%
4,CCCCc1ccccc1NS(=O)(=O)c1ccc(OC)c(N2CCNCC2)c1,-0.96%
5,Cc1cc(C(=O)N(Cc2ccc(-c3ccc(CNCCc4ccc(S(C)(=O)=O)cc4)cn3)cc2)C(C)CN(C)C)ccc1[N+](=O)[O-] (stereo not given),7.26%
6,Fc1cc(Cl)ccc1Nc1ccnc(Nc2ccc3cn[nH]c3c2)n1,12.7%
7,CC1CC(NCCCNc2cc(=O)c3ccccc3[nH]2)c2c1cc(Cl)c(Cl)c2Cl (stereo not given),-1.8%
8,Cc1nc(-c2nc(NCCc3c(C)noc3C)ncc2-c2ccsc2)sc1C,1.02%
9,CCCCCCOc1ccc(/C(N)=N\Cc2ccccc2)c2c1CCCC2,2.62%
10,CSc1nc2cc3c(cc2n1C(=O)c1ccc(C)cc1)OCCO3,6.31%
11,O=[N+]([O-])c1ccc(N2CCCN(C(=S)Nc3ccc(F)cc3Br)CC2)nc1,1.6%
12,N#Cc1cc(N(CCCOc2cccc(OC(F)(F)F)c2)Cc2ccccc2C(F)(F)F)ccc1C(F)(F)F,-0.77%
13,CC1(C)NC(N)=NC(=N)N1OCCCNC(=O)c1ccc([N+](=O)[O-])cc1,4.23%
14,O=C(/C=C/c1ccc(Cl)c(Cl)c1)NCCCCCN1CCC(NC(=S)Nc2ccc(Cl)cc2Cl)CC1,8.85%
15,CN1CCN(c2ccnc3ccc(NC(=O)Nc4cccc5c(-c6ccncc6)cccc45)cc23)CC1,-0.27%
16,CCOc1c(OC)ccc2c1CCN(CCN1CCC(NC(=O)c3ccc(-c4cccc(C(F)(F)F)c4C(F)(F)F)cc3)CC1)C2,1.91%
17,OCC1CCN(Cc2ccc(-c3ccc(-c4nc5cc(F)ccc5[nH]4)cc3)cc2)CC1,6.63%
18,O=C(/C=C/c1ccc(Cl)c(Cl)c1)NCCCCCN1CCC(NC(=O)Nc2ccc(C(F)(F)F)cc2)CC1,8.19%
19,CCOCn1c(-c2ccccc2)cc2c3c(N)nc(N)nc3ccc21,98.3%
20,Cc1nn(-c2ccc(Cl)cc2)c2[nH]c(CN3CCN(c4cccc(Cl)c4)CC3)cc(=O)c12,20.2%

row,Compound,inhibition
1,COc1cccc(-c2cc(C(F)(F)F)n3ncc(C(=O)Nc4cc(Cl)ccc4O)c3n2)c1,0.65%
2,COc1cc(Nc2nc(N)n(C(=O)c3ccc4c(c3)OCO4)n2)cc(OC)c1OC,15.3%
3,CCN(CC)CC(O)c1cc(-c2ccc(OC)cc2)nc2cc(Cl)ccc12 (stereo not given),6.97%
4,COc1ccc(Nc2nc(N/N=C/c3ccc(-c4ccc([N+](=O)[O-])cc4)o3)nc(Nc3ccccc3)n2)cc1,14.4%
5,COc1ccc(-c2cnn3ccc(Nc4cc(OC)c(OC)c(OC)c4)nc23)cc1OC,17.3%
6,O=C(COc1ccc(F)cc1)NC1CCN(c2ccnc3cc(Cl)ccc23)C1 (stereo not given),7.22%
7,CC(=O)c1ccc2c(c1)CCN(CCC1CCC(NC(=O)c3cc4ccccc4[nH]3)CC1)CC2 (stereo not given),2.67%
8,Cn1cc(C(=O)Nc2cccc(-c3cccc(-c4nc5ccccc5[nH]4)c3)c2)n(C)c1=O,4.31%
9,c1ccc(-n2cncn2)cc1,0.46%
10,O=C(c1ccc(Br)o1)N1N=C(c2cccs2)CC1c1ccc(Br)cc1 (stereo not given),5.77%
11,COc1ccc(CC(=O)Nc2ccc(Nc3nc(C)cc(N4CCCC4)n3)cc2)cc1,46%
12,Cc1cc(O)nc(NC#N)n1,2.54%
13,N#Cc1ccc(N[C@@H](CC2CCCCC2)C(=O)Nc2ccc(-c3ccccc3)cc2)c2ccccc12,2.38%
14,COc1ccc(NC(=O)[C@H](CC(C)C)Nc2cc(C)nc(NCC3CCCCC3)n2)cc1,3.07%
15,S=C(NCCCCCN1CCC(c2c[nH]c3ccccc23)CC1)Nc1cccc(I)c1,0.7%
16,Cc1nc2nc(N)nc(N)c2c(C)c1Cc1ccccc1,3.29%
17,FC(F)(F)c1cccnc1N1CCC(Nc2nc3cc(Cl)ccc3[nH]2)CC1,5.58%
18,CN(C)CCNC(=O)NC1CN(c2ncnc3cc(-c4ccccc4)sc23)C1,5.45%
19,CN1CCC(Oc2ccc(CN3CC[C@H](NC(=O)c4ccc(Cl)c(F)c4)C3)c3ccccc23)C1 (stereo not given in full),0.38%
20,O=C(Nc1cccnc1)c1cc(-c2cc(Cl)ccc2O)n[nH]1,2.55%

# Target: Hexose transporter 1 (Plasmodium falciparum) (UniProt O97467)
# Experiment: ST_JUDE_LEISH: Cytotoxicity at 2uM final concentration against transgenic Leishmania Mexicana promastigotes LmPfHT that are glucose transport deficient and complemented with the Plasmodium falciparum hexose transporter. Activity is measured by DNA content using SYBR green in vitro
# Assay type: functional
row,Compound,inhibition
1,CCN(CC)CCN(Cc1ccc(-c2ccc(C(F)(F)F)cc2)cc1)C(=O)Cn1cc(Cc2cnn(C)c2)c(=O)nc1/C=C/c1cccc(F)c1F,4.43%
2,Fc1ccc2[nH]c(-c3cccc(-c4cccc(CN5CCN(c6cnccn6)CC5)c4)c3)nc2c1,5.74%
3,NC(=O)c1cc(-c2ccccc2)cc2c(C3CCC(NCc4ccccc4)C3)c[nH]c12 (stereo not given),1.64%
4,CCCCc1ccccc1NS(=O)(=O)c1ccc(OC)c(N2CCNCC2)c1,-3.65%
5,Cc1cc(C(=O)N(Cc2ccc(-c3ccc(CNCCc4ccc(S(C)(=O)=O)cc4)cn3)cc2)C(C)CN(C)C)ccc1[N+](=O)[O-] (stereo not given),5.46%
6,Fc1cc(Cl)ccc1Nc1ccnc(Nc2ccc3cn[nH]c3c2)n1,10.7%
7,CC1CC(NCCCNc2cc(=O)c3ccccc3[nH]2)c2c1cc(Cl)c(Cl)c2Cl (stereo not given),-2.9%
8,Cc1nc(-c2nc(NCCc3c(C)noc3C)ncc2-c2ccsc2)sc1C,1.58%
9,CCCCCCOc1ccc(/C(N)=N\Cc2ccccc2)c2c1CCCC2,3.36%
10,CSc1nc2cc3c(cc2n1C(=O)c1ccc(C)cc1)OCCO3,4.48%
11,O=[N+]([O-])c1ccc(N2CCCN(C(=S)Nc3ccc(F)cc3Br)CC2)nc1,-0.77%
12,N#Cc1cc(N(CCCOc2cccc(OC(F)(F)F)c2)Cc2ccccc2C(F)(F)F)ccc1C(F)(F)F,-0.39%
13,CC1(C)NC(N)=NC(=N)N1OCCCNC(=O)c1ccc([N+](=O)[O-])cc1,3.33%
14,O=C(/C=C/c1ccc(Cl)c(Cl)c1)NCCCCCN1CCC(NC(=S)Nc2ccc(Cl)cc2Cl)CC1,9.09%
15,CN1CCN(c2ccnc3ccc(NC(=O)Nc4cccc5c(-c6ccncc6)cccc45)cc23)CC1,-0.42%
16,CCOc1c(OC)ccc2c1CCN(CCN1CCC(NC(=O)c3ccc(-c4cccc(C(F)(F)F)c4C(F)(F)F)cc3)CC1)C2,1.96%
17,OCC1CCN(Cc2ccc(-c3ccc(-c4nc5cc(F)ccc5[nH]4)cc3)cc2)CC1,4.55%
18,O=C(/C=C/c1ccc(Cl)c(Cl)c1)NCCCCCN1CCC(NC(=O)Nc2ccc(C(F)(F)F)cc2)CC1,8.67%
19,CCOCn1c(-c2ccccc2)cc2c3c(N)nc(N)nc3ccc21,100%
20,Cc1nn(-c2ccc(Cl)cc2)c2[nH]c(CN3CCN(c4cccc(Cl)c4)CC3)cc(=O)c12,21%

row,Compound,inhibition
1,COc1cccc(-c2cc(C(F)(F)F)n3ncc(C(=O)Nc4cc(Cl)ccc4O)c3n2)c1,1.53%
2,COc1cc(Nc2nc(N)n(C(=O)c3ccc4c(c3)OCO4)n2)cc(OC)c1OC,9.11%
3,CCN(CC)CC(O)c1cc(-c2ccc(OC)cc2)nc2cc(Cl)ccc12 (stereo not given),5.08%
4,COc1ccc(Nc2nc(N/N=C/c3ccc(-c4ccc([N+](=O)[O-])cc4)o3)nc(Nc3ccccc3)n2)cc1,10.6%
5,COc1ccc(-c2cnn3ccc(Nc4cc(OC)c(OC)c(OC)c4)nc23)cc1OC,11.4%
6,O=C(COc1ccc(F)cc1)NC1CCN(c2ccnc3cc(Cl)ccc23)C1 (stereo not given),6.11%
7,CC(=O)c1ccc2c(c1)CCN(CCC1CCC(NC(=O)c3cc4ccccc4[nH]3)CC1)CC2 (stereo not given),-0.31%
8,Cn1cc(C(=O)Nc2cccc(-c3cccc(-c4nc5ccccc5[nH]4)c3)c2)n(C)c1=O,2.7%
9,c1ccc(-n2cncn2)cc1,1.47%
10,O=C(c1ccc(Br)o1)N1N=C(c2cccs2)CC1c1ccc(Br)cc1 (stereo not given),7.79%
11,COc1ccc(CC(=O)Nc2ccc(Nc3nc(C)cc(N4CCCC4)n3)cc2)cc1,51.5%
12,Cc1cc(O)nc(NC#N)n1,3.15%
13,N#Cc1ccc(N[C@@H](CC2CCCCC2)C(=O)Nc2ccc(-c3ccccc3)cc2)c2ccccc12,3.08%
14,COc1ccc(NC(=O)[C@H](CC(C)C)Nc2cc(C)nc(NCC3CCCCC3)n2)cc1,2.78%
15,S=C(NCCCCCN1CCC(c2c[nH]c3ccccc23)CC1)Nc1cccc(I)c1,1.62%
16,Cc1nc2nc(N)nc(N)c2c(C)c1Cc1ccccc1,2.88%
17,FC(F)(F)c1cccnc1N1CCC(Nc2nc3cc(Cl)ccc3[nH]2)CC1,1.96%
18,CN(C)CCNC(=O)NC1CN(c2ncnc3cc(-c4ccccc4)sc23)C1,4.29%
19,CN1CCC(Oc2ccc(CN3CC[C@H](NC(=O)c4ccc(Cl)c(F)c4)C3)c3ccccc23)C1 (stereo not given in full),3.36%
20,O=C(Nc1cccnc1)c1cc(-c2cc(Cl)ccc2O)n[nH]1,2.47%
